Data published in the supplement of paper PMC9694430.

Key:
Assay in all cases: thermal shift delta Tm vs DMSO control; higher = stronger stabilization (binding)
Conditions in all cases: 12.5 µM; protein concentration 2 µM
LOC_OS01G01410-cb001 = test system: LOC_OS01G01410-cb001
In short: (§1)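 The melting temperature shift given here is a triplicate mean, measured against protein that received only DMSO. Melting temperatures came from Boltzmann fits of differential scanning fluorimetry data on E. coli-expressed, purified rice kinase domain constructs. Each 19.5 μl well contained 2 μM kinase, 100 mM potassium phosphate pH 7.5, 150 mM NaCl, 10% glycerol, 5 × SYPRO Orange and compound in DMSO. Plates were scanned from 25°C to 95°C at 0.05°C/s.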

LOC_OS01G02750-cb003 = test system: LOC_OS01G02750-cb003
In short: as §1

LOC_OS01G10900-cb004 = test system: LOC_OS01G10900-cb004
In short: as §1

LOC_OS01G13800-cb001 = test system: LOC_OS01G13800-cb001
In short: as §1

LOC_OS01G14860-cb001 = test system: LOC_OS01G14860-cb001
In short: as §1

LOC_OS01G21960-cb002 = test system: LOC_OS01G21960-cb002
In short: as §1

LOC_OS01G39600-cb002 = test system: LOC_OS01G39600-cb002
In short: as §1

LOC_OS01G48390-cb002 = test system: LOC_OS01G48390-cb002
In short: as §1

LOC_OS01G51400-cb002 = test system: LOC_OS01G51400-cb002
In short: as §1

LOC_OS01G52050-cb004 = test system: T1, LOC_OS01G52050-cb004
T1 sequence (whole entry): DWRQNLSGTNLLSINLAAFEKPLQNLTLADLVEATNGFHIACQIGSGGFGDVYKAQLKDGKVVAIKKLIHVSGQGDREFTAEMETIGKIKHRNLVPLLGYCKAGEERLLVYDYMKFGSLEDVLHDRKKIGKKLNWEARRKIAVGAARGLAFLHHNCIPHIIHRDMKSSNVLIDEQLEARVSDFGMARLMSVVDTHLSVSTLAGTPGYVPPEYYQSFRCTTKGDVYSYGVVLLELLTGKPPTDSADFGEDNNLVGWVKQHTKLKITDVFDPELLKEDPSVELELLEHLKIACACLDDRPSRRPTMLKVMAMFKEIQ
In short: as §1

| Compound | thermal shift delta Tm (LOC_OS01G01410-cb001) | thermal shift delta Tm (LOC_OS01G02750-cb003) | thermal shift delta Tm (LOC_OS01G10900-cb004) | thermal shift delta Tm (LOC_OS01G13800-cb001) | thermal shift delta Tm (LOC_OS01G14860-cb001) | thermal shift delta Tm (LOC_OS01G21960-cb002) | thermal shift delta Tm (LOC_OS01G39600-cb002) | thermal shift delta Tm (LOC_OS01G48390-cb002) | thermal shift delta Tm (LOC_OS01G51400-cb002) | thermal shift delta Tm (LOC_OS01G52050-cb004) |
| --- | --- | --- | --- | --- | --- | --- | --- | --- | --- | --- |
| CNC(=O)c1ccc(C)c(-n2c(C)cc(OCc3ccc(F)cc3F)c(Br)c2=O)c1 | -0.05 °C | 0.1 °C | 0.26 °C | 0.31 °C | -0.06 °C | 0.34 °C | -0.13 °C | 0.65 °C | 0.44 °C | 0.41 °C |
| COc1cc2ncnc(Nc3ccc(Cl)cc3F)c2cc1OC | 0.69 °C | 0.81 °C | 0.27 °C | 0.26 °C | 0.32 °C | 0.85 °C | 1.07 °C | 0.9 °C | 0.46 °C | 0.58 °C |
| COc1cc2nccc(Oc3ccc(NC(=O)c4cn(C(C)C)c(=O)n(-c5ccc(F)cc5)c4=O)cc3F)c2cc1OC | 0.17 °C | 1.65 °C | -0.15 °C | 0.61 °C | 0.98 °C | 0.2 °C | 0.41 °C | 0.32 °C | 0.13 °C | 4.45 °C |
| COc1cc2ccc(=O)oc2cc1O [Scopoletin] | -0.07 °C | 0.35 °C | 0.25 °C | -0.08 °C | 0.39 °C | 0.11 °C | -0.27 °C | -0.08 °C | 0.18 °C | 0.81 °C |
| CC1=C(C(=O)Nc2cc3cn[nH]c3cc2F)C(c2ccc(C(F)(F)F)cc2)CC(=O)N1 (stereo not given) | 0.57 °C | -0.19 °C | 0.11 °C | 0.54 °C | 0.16 °C | 0.33 °C | -0.15 °C | -0.18 °C | -0.23 °C | 0 °C |
| CC(C)c1cnn2c(NCc3ccccc3)cc(NCCCCCCN)nc12 | 0.34 °C | 0.13 °C | 0.11 °C | -0.23 °C | 0.11 °C | 0.56 °C | -0.29 °C | 0.09 °C | -0.21 °C | 0.18 °C |
| CCCCCCCCCCCCc1ccc(S(=O)(=O)Nc2nncs2)cc1 | 0.38 °C | 0.24 °C | 0.46 °C | 0.29 °C | 0.62 °C | 1.26 °C | 0.44 °C | 0.62 °C | -0.04 °C | 1.1 °C |
| N#Cc1cccc(-c2c[nH]c3ncnc(N4CCOCC4)c23)c1 | 0.72 °C | 2.58 °C | 0.72 °C | 0.32 °C | 1.47 °C | 1 °C | 1.94 °C | 0.73 °C | 0.58 °C | 1.08 °C |
| CN1CC(O)C2=C/C(=N/NC(N)=O)C(=O)C=C21 (stereo not given) [Carbazochrome] | 0.3 °C | 0.81 °C | -0.04 °C | -0.31 °C | 0.31 °C | 0.23 °C | 0.14 °C | -0.01 °C | 0.5 °C | -1.17 °C |
| O=C(/C=C/c1ccc(O)c(O)c1)c1ccc(O)cc1O [Butein] | 3.34 °C | 6.05 °C | 1.41 °C | 1.88 °C | 4.26 °C | 3.26 °C | 4.11 °C | 1.83 °C | 2.14 °C | 9.01 °C |
| O=C(O)CCC(=O)Nc1ccc(Br)cn1 [Bikinin] | 0.12 °C | 0.77 °C | -0.24 °C | 0.21 °C | 1.54 °C | 0.85 °C | -0.26 °C | 0.5 °C | 0.37 °C | 0.34 °C |
| COc1cc(Nc2ncc(F)c(Nc3ccc4c(n3)NC(=O)C(C)(C)O4)n2)cc(OC)c1OC | 0.76 °C | 0.35 °C | 0.54 °C | -0.84 °C | 5.04 °C | 3.95 °C | 4.95 °C | 0.28 °C | 0.41 °C | 7.74 °C |
| O=C(NCc1ccccc1)c1csc(Nc2ccncn2)n1 [Thiazovivin] | 0.06 °C | 1.66 °C | 2.94 °C | 1.01 °C | 3.98 °C | 2.52 °C | 0.44 °C | 0.4 °C | 0.24 °C | 2.17 °C |
| OCCn1cc(-c2ccc3c(c2)CC/C3=N\O)c(-c2ccncc2)n1 | 0.98 °C | -2.29 °C | 0.31 °C | 0.39 °C | 0.01 °C | 0.47 °C | 0.93 °C | 0.73 °C | 0.39 °C | -0.04 °C |
| CC(C)S(=O)(=O)c1ccc2nccc(Nc3ccc4scnc4c3)c2c1 | 0.88 °C | 1.53 °C | 0.44 °C | 0.78 °C | 0.59 °C | 0.58 °C | 0.91 °C | 2.39 °C | 0.31 °C | 3.11 °C |
| Cc1cc(CS(=O)(=O)c2ccccc2)cc(OCc2ccc(CN3CCC[C@@H]3CO)cc2)c1 | 0.31 °C | 1.37 °C | 0.19 °C | -0.27 °C | -0.13 °C | 0.3 °C | -13.5 °C | 0.65 °C | 0.36 °C | -0.24 °C |
| O=c1cc(N2CCOCC2)oc2c(-c3ccccc3)cccc12 | 1.06 °C | -0.94 °C | 3.69 °C | 0.14 °C | 0.93 °C | 0.79 °C | 0.29 °C | 1.24 °C | 0.33 °C | 0.42 °C |
| Cc1cnc(Nc2ccc(OCCN3CCCC3)cc2)nc1Nc1cccc(S(=O)(=O)NC(C)(C)C)c1 | 1.71 °C | 0.69 °C | 0.57 °C | -0.28 °C | 1.28 °C | 2.52 °C | 5.09 °C | 0.66 °C | 0.43 °C | 2.51 °C |
| Cc1ccc(NC(=O)c2ccc(CN3CCN(C)CC3)cc2)cc1Nc1nc(-c2cccnc2)cs1 [Masitinib (AB1010)] | 1.11 °C | 0.48 °C | 0.92 °C | 0.24 °C | 0.16 °C | 0.26 °C | -0.05 °C | 0.15 °C | -0.06 °C | -0.18 °C |
| CCCCNc1ncc2c(-c3ccc(CN4CCN(C)CC4)cc3)cn([C@H]3CC[C@H](O)CC3)c2n1 | 5.57 °C | 6.91 °C | 0.53 °C | -0.91 °C | 2.44 °C | 2.55 °C | 7.19 °C | 3.3 °C | 0.81 °C | 9.81 °C |
